In PubChem BioAssay:
Inconclusive results are not listed. Calls of active or inactive are those of the source.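 How the source made its calls, unless noted: active means inhibition over a set limit, the all-compound mean plus 3 SD, in both replicate runs; inconclusive means over that limit in just one replicate run; inactive means at or under that limit in both runs.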

How the values were obtained:
[1] = reducers of endogenous Her2 protein level, primary screen, SKBR3 breast tumor cells, AlphaScreen, ATP viability (AID 461;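 active means Her2 level under about 52% in both replicate screens, with viability over 70% of control, limit read from the data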;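 on Her2 level: lower value means less Her2 protein in the cells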;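 on viability: percent of carrier control wells set as 100% viability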); conditions: 18-24 h, measured here: SKBR3 viability, ATP luminescence, at 10 µM
[2] = molecular target: Receptor tyrosine-protein kinase erbB-2 (Homo sapiens) (UniProt P04626); assay: as above; conditions: 18-24 h, at 10 µM, stronger effect = lower value
Sequence of Receptor tyrosine-protein kinase erbB-2 (Homo sapiens) (P04626 whole entry, looked up): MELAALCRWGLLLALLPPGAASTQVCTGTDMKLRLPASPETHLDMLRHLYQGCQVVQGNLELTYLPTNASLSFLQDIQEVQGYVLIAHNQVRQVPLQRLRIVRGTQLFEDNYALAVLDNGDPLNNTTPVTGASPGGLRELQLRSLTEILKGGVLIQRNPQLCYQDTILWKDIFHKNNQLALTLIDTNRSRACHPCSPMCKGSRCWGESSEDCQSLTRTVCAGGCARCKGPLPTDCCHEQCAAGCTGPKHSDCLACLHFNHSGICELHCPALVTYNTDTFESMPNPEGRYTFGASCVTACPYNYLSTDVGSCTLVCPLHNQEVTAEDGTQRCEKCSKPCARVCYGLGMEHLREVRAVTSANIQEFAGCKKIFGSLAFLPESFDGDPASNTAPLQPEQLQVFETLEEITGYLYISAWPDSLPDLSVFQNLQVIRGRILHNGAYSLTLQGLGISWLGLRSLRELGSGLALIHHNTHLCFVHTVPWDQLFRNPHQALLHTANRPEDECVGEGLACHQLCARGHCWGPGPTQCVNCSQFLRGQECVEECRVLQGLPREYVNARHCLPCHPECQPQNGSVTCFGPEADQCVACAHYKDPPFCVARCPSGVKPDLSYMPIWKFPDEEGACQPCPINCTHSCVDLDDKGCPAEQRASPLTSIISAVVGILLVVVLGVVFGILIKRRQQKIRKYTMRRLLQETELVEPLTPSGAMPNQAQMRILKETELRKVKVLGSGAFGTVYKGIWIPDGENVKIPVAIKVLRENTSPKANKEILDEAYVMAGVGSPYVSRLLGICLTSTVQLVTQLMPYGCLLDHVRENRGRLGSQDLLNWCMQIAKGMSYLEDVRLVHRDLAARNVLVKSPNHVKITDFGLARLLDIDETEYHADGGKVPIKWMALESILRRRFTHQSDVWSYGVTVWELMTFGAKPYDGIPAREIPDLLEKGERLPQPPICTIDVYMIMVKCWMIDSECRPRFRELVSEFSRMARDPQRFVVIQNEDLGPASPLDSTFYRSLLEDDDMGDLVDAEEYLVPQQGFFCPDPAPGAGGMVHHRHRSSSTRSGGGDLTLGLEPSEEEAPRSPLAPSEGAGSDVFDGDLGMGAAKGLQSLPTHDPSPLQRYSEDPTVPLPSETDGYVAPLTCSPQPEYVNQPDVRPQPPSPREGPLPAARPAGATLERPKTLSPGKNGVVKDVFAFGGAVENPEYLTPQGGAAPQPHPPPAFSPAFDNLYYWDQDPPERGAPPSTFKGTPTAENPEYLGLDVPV

[3] = SK-BR-3 cell growth inhibitors, pilot screen, 24 h, human (AID 572;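 active means viability at or below 10% of carrier control in both of two separate runs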;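 further: compound exposure lasted between 18 and 24 h rather than exactly 24 h; 100% = carrier-treated control wells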); conditions: SK-BR-3 viability, CellTiter-Glo luminescence, at 10 µM, stronger effect = lower value
[4] = HUVEC growth inhibition – cell-based, human, primary screen (AID 575;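 active means viability at or below 30% in both replicate assays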;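 further: 100% = median of untreated cell wells with 0.1% DMSO on each plate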); conditions: HUVEC proliferation, CellTiter-Glo luminescence, 72 h; at 10 µM; stronger effect = lower value
[5] = growth inhibitors of H69AR lung tumor, primary screen, human, duplicate replicates (AID 580;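 active means viability at or under a set limit in both replicates, limit being median viability minus 3 SD, cut at about 48% in these data, passing the limit was not always enough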;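 further: 100% = mean luminescence of untreated wells and 0% = no signal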); conditions: H69AR lung tumor cells viability, ATP luminescence, 72 h; at 10 µM; stronger effect = lower value
[6] = reversal of MRP1-mediated doxorubicin resistance, pilot screen, H69AR cells, doxorubicin co-treatment (AID 601;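 active means viability loss from added drug above about 55%, and viability with drug at most 40%, in both replicates, limit read from the data, passing the limit was not always enough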); conditions: CellTiter-Glo, 72 h, at 10 µM; for differential viability (reversal): stronger effect = higher value
[7] = 384-well plate pilot, post-Golgi transport modulator project, inhibition of yeast transport mutant growth (AID 636; in the data active means inhibition above about 31%); conditions: absorbance 615 nm, about 18 h, stronger effect = higher value
[8] = growth suppression of yeast trafficking mutant, preliminary HTS, modulators of trafficking downstream of Golgi apparatus project, 1536-format plate, OD 615 nm (AID 637; in the data active means inhibition above about 30%); conditions: yeast transport mutant growth, absorbance 615 nm, 18 h; stronger effect = higher value
[9] = OD615 S. cerevisiae growth inhibition, permissive medium, pilot counter-assay, permissive growth control for S. cerevisiae lifespan shortening project (AID 705;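 active means growth inhibition above 25% in both replicates, a cutoff set 3 SD above the mean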); conditions: OD615, 24 h, at 10 µM, stronger effect = higher value
[10] = Restrictive medium S. cerevisiae growth inhibition, OD615, pilot screen of yeast lifespan reduction project, restrictive growth control (AID 706;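 active means growth inhibition above a set limit, 3 SD over mean compound inhibition, in both replicates, cut at about 43% in these data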;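 further: modified DeaD lifespan yeast strain shifted to restrictive glucose medium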); conditions: OD615, 48 h, at 10 µM, stronger effect = higher value
[11] = viability gain of MRP-1-high H69AR cells under doxorubicin, pilot screen, MRP-1 activator project, CellTiter-Glo, duplicate (AID 807;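 active means viability increase at or above a cutoff of the median across tested compounds plus 3 SD, cut at about 8.5% in these data, passing the limit was not always enough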;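 further: compound pretreatment 18-22 h then 72 h combined with doxorubicin; 0% = doxorubicin alone and 100% = vehicle without doxorubicin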); conditions: H69AR viability with doxorubicin, CellTiter-Glo luminescence; at 10 µM; stronger effect = higher value
[12] = growth suppression of beta-catenin knockout HCT116, pilot screen, human colon tumor cells (AID 823;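 active means cell viability at or below a set limit in both duplicate runs, the limit being the all-compound median minus 4 SD, cut at about 23% in these data, passing the limit was not always enough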;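 further: 0% = wells killed by 20 µM Hyamine and 100% = untreated DMSO cell wells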); conditions: CellTiter-Glo, 60 h, at 10 µM, stronger effect = lower value
[13] = growth suppression of PTEN-deleted HCT116, pilot screen, cell-based, HCT116 clonal line, CellTiter-Glo (AID 824;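 active means viability at or below 27.92% in each of two runs, the all-compound median minus 4 SD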;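 further: 0% = 20 µM Hyamine control and 100% = vehicle cell control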); conditions: 60 h, at 10 µM, stronger effect = lower value
[14] = inhibitors of the yeast RAM network, pilot screen, dse1pr::URA3 reporter, 5-FOA selection (AID 869);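 further: 0% = DMSO wells with no growth and 100% = 10 µM 1-NA-PP1 with full growth; RAM network block rescues cells from 5-FOA so hits raise OD615 growth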; conditions: S. cerevisiae dse1pr::URA3 5-FOA growth, OD615, 2 d; at 10 µM; stronger effect = higher value; strain carries analog-sensitive mutant Cbk1 kinase
[15] = RAM signaling pathway blockade in yeast – S. cerevisiae, Pdr1DBD-CYC8 efflux-inhibited sensitized strain, primary screen (AID 1298;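 active means RAM network inhibition above 8.4% in each of two replicates, 3 SD over the compound average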;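 further: 0% = DMSO untreated cells without growth and 100% = 10 µM 1-NA-PP1 full growth; higher means more yeast growth rescued from 5-FOA killing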); conditions: S. cerevisiae cbk1-as DSE1-URA3 strain, 5-FOA growth OD615, 2 d; at 50 µM; stronger effect = higher value
[16] = H69AR cells + 2 uM doxorubicin, measured here: viability with 2 uM doxorubicin, stronger effect = lower value
[17] = H69AR cells, compound alone cytotoxicity

SMILES: CCCCN(C)C(=O)c1cn(C)c2ccc(S(=O)(=O)N(C)C)cc2c1=O
- viability [1]: 96%
- Her2 level [2]: 102% (inactive)
- viability [3]: 96% (inactive)
- viability [4]: 102% (inactive)
- viability [5]: 102% (inactive)
- differential viability (reversal) ([6]; H69AR cells + 2 uM doxorubicin): 6.23% (inactive)
- viability [6, 16]: 95.5%
- viability [6, 17]: 102%
- inhibition [7]: 0.13% (inactive)
- inhibition [8]: -4.5% (inactive)
- growth inhibition [9]: -3.25% (inactive)
- growth inhibition [10]: 3.02% (inactive)
- viability increase [11]: 0.32% (inactive)
- viability [12]: 100% (inactive)
- viability [13]: 108% (inactive)
- inhibition [14]: 0.805% (inactive)
- RAM network inhibition [15]: 2.99% (inactive)

SMILES: COc1ccc(-n2c(Cc3cccn3C)nnc2SCC(=O)Nc2ccc(Cl)cc2)cc1
- viability [1]: 99%
- Her2 level [2]: 58% (inactive)
- viability [3]: 99% (inactive)
- viability [4]: 46.6% (inactive)
- viability [5]: 70.7% (inactive)
- differential viability (reversal) ([6]; H69AR cells + 2 uM doxorubicin): -8.34% (inactive)
- viability [6, 16]: 79%
- viability [6, 17]: 70.7%
- inhibition [7]: -0.38% (inactive)
- inhibition [8]: 2% (inactive)
- growth inhibition [9]: 4.53% (inactive)
- growth inhibition [10]: 8.94% (inactive)
- viability increase [11]: -6.37% (inactive)
- viability [12]: 47.6% (inactive)
- viability [13]: 51.3% (inactive)
- inhibition [14]: -0.125% (inactive)
- RAM network inhibition [15]: 5.81% (inactive)

SMILES: CC1CCc2nn(CC(=O)Nc3ccc(F)cc3F)cc2C1 (stereo not given)
- viability [1]: 108%
- Her2 level [2]: 97.5% (inactive)
- viability [3]: 108% (inactive)
- viability [4]: 100% (inactive)
- viability [5]: 104% (inactive)
- differential viability (reversal) ([6]; H69AR cells + 2 uM doxorubicin): 14.7% (inactive)
- viability [6, 16]: 89.5%
- viability [6, 17]: 104%
- inhibition [7]: -0.93% (inactive)
- inhibition [8]: -6.72% (inactive)
- growth inhibition [9]: -2.97% (inactive)
- growth inhibition [10]: -12.2% (inactive)
- viability increase [11]: 1.3% (inactive)
- viability [12]: 97.8% (inactive)
- viability [13]: 98.3% (inactive)
- inhibition [14]: 2.21% (inactive)
- RAM network inhibition [15]: -0.77% (inactive)

SMILES: COC(=O)CSC1=NS(=O)(=O)c2ccccc21
- viability [1]: 143%
- Her2 level [2]: 92% (inactive)
- viability [3]: 143% (inactive)
- viability [4]: 60% (inactive)
- viability [5]: 62.6% (inactive)
- differential viability (reversal) ([6]; H69AR cells + 2 uM doxorubicin): -26.7% (inactive)
- viability [6, 16]: 89.3%
- viability [6, 17]: 62.6%
- inhibition [7]: -7.43% (inactive)
- inhibition [8]: -2.3% (inactive)
- growth inhibition [9]: 94.3% (active)
- growth inhibition [10]: 98.3% (active)
- viability increase [11]: -0.32% (inactive)
- viability [12]: 99.4% (inactive)
- viability [13]: 96.4% (inactive)
- inhibition [14]: -0.34% (inactive)
- RAM network inhibition [15]: -1.77% (inactive)

SMILES: Cn1c(C(=O)NCCN2CCN(c3ccccc3F)CC2)cc2c(=O)n(C)c3ccccc3c21
- viability [1]: 89%
- Her2 level [2]: 73.5% (inactive)
- viability [3]: 89% (inactive)
- viability [4]: 70.3% (inactive)
- viability [5]: 69.7% (inactive)
- differential viability (reversal) ([6]; H69AR cells + 2 uM doxorubicin): -2.84% (inactive)
- viability [6, 16]: 72.5%
- viability [6, 17]: 69.7%
- inhibition [7]: -1.03% (inactive)
- inhibition [8]: 2% (inactive)
- growth inhibition [9]: -0.67% (inactive)
- growth inhibition [10]: -2.32% (inactive)
- viability increase [11]: -2.38% (inactive)
- viability [12]: 74.4% (inactive)
- viability [13]: 73.2% (inactive)
- inhibition [14]: 0.115% (inactive)
- RAM network inhibition [15]: 0.11% (inactive)

SMILES: COC(=O)COc1cccc(NC(=O)COc2ccccc2)c1
- viability [1]: 99.5%
- Her2 level [2]: 122% (inactive)
- viability [3]: 99.5% (inactive)
- viability [4]: 90.7% (inactive)
- viability [5]: 96.5% (inactive)
- differential viability (reversal) ([6]; H69AR cells + 2 uM doxorubicin): 3.21% (inactive)
- viability [6, 16]: 93.2%
- viability [6, 17]: 96.5%
- inhibition [7]: -0.13% (inactive)
- inhibition [8]: -7.33% (inactive)
- growth inhibition [9]: -12.5% (inactive)
- growth inhibition [10]: 3.51% (inactive)
- viability increase [11]: -0.74% (inactive)
- viability [12]: 97.2% (inactive)
- viability [13]: 93.7% (inactive)
- inhibition [14]: 1.66% (inactive)
- RAM network inhibition [15]: 2.45% (inactive)

SMILES: CCCN1CC23C=CC(O2)C(C(=O)O)C3C1=O (stereo not given)
- viability [1]: 81.5%
- Her2 level [2]: 94% (inactive)
- viability [3]: 81.5% (inactive)
- viability [4]: 85.4% (inactive)
- viability [5]: 98.1% (inactive)
- differential viability (reversal) ([6]; H69AR cells + 2 uM doxorubicin): -1.58% (inactive)
- viability [6, 16]: 99.7%
- viability [6, 17]: 98.1%
- inhibition [7]: -3.87% (inactive)
- inhibition [8]: 0.16% (inactive)
- growth inhibition [9]: -2.17% (inactive)
- growth inhibition [10]: 2.93% (inactive)
- viability increase [11]: -0.49% (inactive)
- viability [12]: 100% (inactive)
- viability [13]: 101% (inactive)
- inhibition [14]: 1.96% (inactive)
- RAM network inhibition [15]: -1.04% (inactive)

SMILES: COc1ccc(OC)c(C2CC(=O)NC(SC)=C2C#N)c1 (stereo not given)
- viability [1]: 102%
- Her2 level [2]: 94% (inactive)
- viability [3]: 102% (inactive)
- viability [4]: 83.1% (inactive)
- viability [5]: 94.3% (inactive)
- differential viability (reversal) ([6]; H69AR cells + 2 uM doxorubicin): 11.6% (inactive)
- viability [6, 16]: 82.8%
- viability [6, 17]: 94.3%
- inhibition [7]: -5.33% (inactive)
- inhibition [8]: -9.02% (inactive)
- growth inhibition [9]: -11.4% (inactive)
- growth inhibition [10]: -5.61% (inactive)
- viability increase [11]: 0.31% (inactive)
- viability [12]: 104% (inactive)
- viability [13]: 92.6% (inactive)
- inhibition [14]: -0.015% (inactive)
- RAM network inhibition [15]: 2.19% (inactive)

SMILES: COc1cccc(C(=O)OCn2nnc3ccccc3c2=O)c1OC
- viability [1]: 85.5%
- Her2 level [2]: 102% (inactive)
- viability [3]: 85.5% (inactive)
- viability [4]: 97.7% (inactive)
- viability [5]: 86.9% (inactive)
- differential viability (reversal) ([6]; H69AR cells + 2 uM doxorubicin): -22% (inactive)
- viability [6, 16]: 109%
- viability [6, 17]: 86.9%
- inhibition [7]: -2.67% (inactive)
- inhibition [8]: -3.67% (inactive)
- growth inhibition [9]: 8.45% (inactive)
- growth inhibition [10]: 5.07% (inactive)
- viability increase [11]: 0.09% (inactive)
- viability [12]: 96.5% (inactive)
- viability [13]: 99.9% (inactive)
- inhibition [14]: 2.57% (inactive)
- RAM network inhibition [15]: -0.62% (inactive)

SMILES: Cn1c(=O)c2c(nc3sccn32)n(C)c1=O
- viability [1]: 106%
- Her2 level [2]: 109% (inactive)
- viability [3]: 106% (inactive)
- viability [4]: 112% (inactive)
- viability [5]: 87.7% (inactive)
- differential viability (reversal) ([6]; H69AR cells + 2 uM doxorubicin): -1.71% (inactive)
- viability [6, 16]: 89.4%
- viability [6, 17]: 87.7%
- inhibition [7]: -3.51% (inactive)
- inhibition [8]: -4.1% (inactive)
- growth inhibition [9]: -7.3% (inactive)
- growth inhibition [10]: -10.3% (inactive)
- viability increase [11]: -1.33% (inactive)
- viability [12]: 101% (inactive)
- viability [13]: 99.4% (inactive)
- inhibition [14]: 1.48% (inactive)
- RAM network inhibition [15]: 2.73% (inactive)
